Bioassay records: PubChem, National Center for Advancing Translational Sciences (NCATS)
12-LOX inh: ALOX12 (human) lipoxygenase inhibition; purified 12hLO, xylenol orange hydroperoxide absorbance; 580,000 compounds, 1.1% hits; Potency, µM (series often up to 108 µM), for the others: at the highest dose activity change, negative = inhibition, usual class: inhibitors; P18054; AID 1671190; further: potency means the concentration at half of the fitted maximal effect; on the % scale 0 is the no-effect control and ±100 the full control effect
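Hydroperoxide product was detected by ferrous iron/xylenol orange as the 573 to 405 nm absorbance ratio. Arachidonic acid at 40 uM (final) was turned over for 30 min at room temperature by 150 nM human 12hLO, pH 7.0 Hepes buffer, after 15 min compound preincubation.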
PI5P4K alpha inh: blocks human PI5P4K alpha kinase activity. P48426. PI5P4Kalpha enzyme, ADP-Glo luminescence, 60 min; stronger effect = lower value. max response, %. 330,000 compounds, 1.2% hits; active means max response of -50% or lower; inconclusive means between -30% and -50%; inactive means -30% or higher; further: value at the top dose of about 77 µM; on the % scale 0 is the no-effect control and ±100 the full control effect
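Controls without substrate or without enzyme flank wells where PI5P4Kalpha converts substrate using 5 microM ATP (final). Incubation lasts 60 minutes at room temperature; ADP formed is read by ADP-Glo luminescence.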
Pol beta inh: DNA polymerase beta (human) inhibition; 340,000 compounds, 1.3% hits; Potency, µM (titrated, usually from 114 µM), inactives show at the highest dose activity change, negative = inhibition, most hits filed as inhibitors; Pol beta primer extension/strand displacement, fluorescence kinetic; further: potency means the concentration at half of the fitted maximal effect; on the % scale 0 is the no-effect control and ±100 the full control effect
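Pol beta (10 nM) and compounds were preincubated 15 min at room temperature, then 50 nM substrate (final) started primer extension/strand displacement. Reads were taken at 0 and 10 min; concentration-response data were fitted to a four-parameter Hill equation.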
Pol iota inh: DNA polymerase iota (human) inhibition. Pol iota fluorescent replication assay, 10 min. Potency, µM (series often up to 115 µM), for the others: top-dose activity, negative = inhibition, actives largely listed as inhibitors. 390,000 compounds, 1% hits. Q9UNA4; further: potency means the concentration at half of the fitted maximal effect
Target sequence (Q9UNA4 whole entry, looked up): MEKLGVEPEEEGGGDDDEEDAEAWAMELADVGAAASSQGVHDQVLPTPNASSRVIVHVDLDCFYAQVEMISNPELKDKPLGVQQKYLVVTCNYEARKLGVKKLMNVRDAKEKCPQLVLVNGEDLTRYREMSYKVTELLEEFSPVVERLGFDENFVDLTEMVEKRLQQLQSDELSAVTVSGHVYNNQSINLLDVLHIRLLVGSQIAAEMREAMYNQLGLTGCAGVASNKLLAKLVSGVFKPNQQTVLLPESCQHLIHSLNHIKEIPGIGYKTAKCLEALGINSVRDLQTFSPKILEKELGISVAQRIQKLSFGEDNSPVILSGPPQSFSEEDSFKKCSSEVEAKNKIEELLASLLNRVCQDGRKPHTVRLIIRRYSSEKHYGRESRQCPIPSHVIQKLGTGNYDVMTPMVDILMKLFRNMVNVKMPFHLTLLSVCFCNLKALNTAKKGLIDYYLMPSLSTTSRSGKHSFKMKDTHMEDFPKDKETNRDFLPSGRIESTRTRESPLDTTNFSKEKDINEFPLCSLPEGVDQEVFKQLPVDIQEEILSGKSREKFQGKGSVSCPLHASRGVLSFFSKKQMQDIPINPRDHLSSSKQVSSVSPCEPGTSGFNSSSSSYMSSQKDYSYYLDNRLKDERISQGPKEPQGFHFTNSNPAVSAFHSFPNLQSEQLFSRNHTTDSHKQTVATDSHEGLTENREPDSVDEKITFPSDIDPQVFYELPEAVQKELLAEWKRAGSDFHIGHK
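Pol iota at 10 nM preincubated 15 min with compounds at room temperature; reaction started with fluorescent substrate, 50 nM final. Fluorescence read kinetically at 0 and 10 min; buffer-only wells as negative control.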
Pol eta inh: DNA polymerase eta (human) inhibition | Q9Y253 | recombinant Pol eta, fluorescent DNA replication assay | Potency, µM (series often up to 114 µM), for the others: top-dose activity change, negative = inhibition, hits mostly inhibitors | 390,000 compounds, 1.2% hits | AID 588591; further: potency means the concentration at half of the fitted maximal effect; on the % scale 0 is the no-effect control and ±100 the full control effect
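Pol eta at 10 nM preincubated with compounds 15 min at room temperature; reaction started with fluorescent substrate (50 nM final) and read kinetically at 0 and 10 min.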
Pol kappa inh: DNA polymerase kappa (human) inhibition; purified Pol kappa, fluorescent DNA synthesis assay, 10 min; Potency, µM (doses to about 107 µM), for the others: at the highest dose activity, negative = inhibition, hits mostly inhibitors; Q9UBT6; 400,000 compounds, 0.53% hits; further: potency means the concentration at half of the fitted maximal effect; on the % scale 0 is the no-effect control and ±100 the full control effect
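50 nM final substrate added after 15 min RT preincubation of 10 nM Pol kappa with compound; fluorescence read at 0 and 10 min.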
Starred values were filed as active, the others as inactive; ? = inconclusive; / = no result given; ! = not confirmed by another sample; [ ] = remark or other dose. A selection: hits, their analogues and other compounds. The true share with any hit is near 2.9%. Unless noted, the call rests on the fitted dose curve; in most records, active means well fitted inhibition curve with a large enough effect; inconclusive means small, poorly fitted or top-dose-only effect, or another doubt; inactive means no such curve, though single readings can be large or run the other way.

SMILES	12-LOX inh	PI5P4K alpha inh	Pol beta inh	Pol iota inh	Pol eta inh	Pol kappa inh
O=C1NC(=NC2CCCC2)C2(CCN(Cc3ccsc3)C2)N1c1cc(F)cc(F)c1 (centres undefined)	6%[6.33 µM]	/	/	/	/	/
O=C(CCc1ccccc1F)NCc1nc2ccccc2s1	2%	/	/	/	/	/
O=C(NCCN1CCC(n2c(=O)[nH]c3cc(Cl)ccc32)CC1)c1ccc(F)cc1	40µM*	/	/	/	/	/
O=C(NC(=S)Nc1cccc(S(=O)(=O)NC2=NCCC2)c1)c1cc(-c2ccco2)nc2ccccc12	-5%	-50*	40µM*	28µM*	?	?
O=C(O)C1Cc2ccccc2CN1S(=O)(=O)c1ccccc1 (centres undefined)	0%	1	-9%	55%	79µM*	-8%
CCC(CC)C(=O)Nc1nnc(CCc2ccccc2)s1	22%	-1	-13%	99%	-4%	-8%
N#C/C(=C\c1ccc(O)c(O)c1)C(=O)Nc1ccccc1	50µM*	-22	-2%[57.1 µM]	56µM*	13µM*!	?
Cc1cccc(C(=O)NC(=S)NNC(=O)COc2c(C)cccc2C)c1	25µM*	1	12%	13%	-10%	-9%
NC(=O)c1cc(-c2cc(NCc3cccnc3)nc3[nH]ccc23)ccc1F	70%	/	/	/	/	/
CCOc1ccc(/C=C2/SC(=S)N(C(C(=O)O)c3ccccc3)C2=O)cc1OCC (centres undefined)	?	-4	-15%	?	?	-2%
CC1(C)Cc2nc3sc4c(SCC(=O)NCc5ccco5)ncnc4c3cc2CO1	8%	-15	?	-16%	22µM*	-10%
COc1ccccc1N=c1oc2cc(O)ccc2cc1C(N)=O	-9%	-71*	1%	19%	-15%	-18%
Cc1ccc(-n2nnnc2SCC(=O)NNC(=O)c2ccc([N+](=O)[O-])cc2)cc1	-9%	-7	5.6µM*	?	?	?
COC(=O)N/N=C/c1cc(Br)ccc1O	3%	1	16µM*	-7%	-15%	-8%
Cc1ccccc1CN1CCN(C(=O)c2ccc3ccccc3n2)CC1	-24%	/	/	/	/	/
O=C(O)c1cc(-c2ccco2)nc2ccccc12	7.1µM*	-28	18µM*	13µM*	7.1µM*	28µM*
COc1ccc(CN2CCN(Cc3c[nH]c4ccccc34)CC2)cc1	0.71µM*	-2	-4%	24%	-13%	-14%
Cc1ccc2nc(NCc3ccco3)c(C=NCc3ccco3)c(=O)n2c1	8%	/	28µM*	1%	-6%	-14%
O=C(O)CCc1ccc(-c2cccs2)n1-c1ccc(C(=O)O)cc1	?	-5	?	?	32µM*	?
CCCCC[C@@H]1C=C(C(=O)O)[C@H](c2ccc(F)cc2)N1S(=O)(=O)c1ccc(C)cc1	45µM*	12	/	22%	-17%	-8%
C=CCn1c(C)cc(-c2csc(N)n2)c1C	?	/	-1%	?	-11%	-2%
COc1ccc(/C=C2\SC(=O)N(CCCC(=O)Nc3cc(Cl)ccc3C(=O)O)C2=O)cc1	35µM*	-20	/	?	?	-18%
Cc1ccc(Cl)cc1NC(=O)CCN=C1NS(=O)(=O)c2ccccc21	-29%	/	/	/	/	/
Cc1ccc(CN2CC(C(=O)Nc3nnc(SCc4c(Cl)cccc4Cl)s3)CC2=O)cc1 (centres undefined)	?	-2	13µM*	?	?	-25%
Cc1ccc(-c2cc(C(=O)NN3CCOCC3)c3cc(Br)ccc3n2)o1	?	-29	?	13%	0%	-13%
SMILES	12-LOX inh	PI5P4K alpha inh	Pol beta inh	Pol iota inh	Pol eta inh	Pol kappa inh
Cc1ccc(OCCn2c(=S)[nH]c3c(N)ncnc32)cc1	?	-13	0%	136%	6%	-4%
O=CNNC(=S)NCc1ccco1	-20%	/	/	/	/	/
CC1C2CC(CC2C2CCCC(O)C2)C1(C)C (centres undefined)	5%	/	/	/	/	/
O=C(Nc1ccccn1)C(=O)Nc1ccccn1	-13%	-20	-11%	19%	7%	11%
COC(=O)c1sc(N)c(C(=O)OC)c1COC(=O)C1CC(=O)N(Cc2ccco2)C1 (centres undefined)	-19%	/	11µM*	?	79µM*	-7%
NC(=O)CC1Nc2cccc3cccc(c23)NC1=O (centres undefined)	-25%	?	6.3µM*	?	?	-24%
N#Cc1ccc(CN2CCC3(C2)C(=O)N(c2ccccc2)c2ccccc23)cc1 (centres undefined)	6%[6.33 µM]	/	/	/	/	/
Cn1c(CCCNC(=O)c2ccco2)nc2ccccc21	?	-70*	/	?	?	-28%
O=C(Cc1ccc(F)cc1)N1CCCC(c2nn(-c3ccccc3)c(=O)[nH]2)C1 (centres undefined)	20%	/	/	/	/	/
CNC(=S)NNC(=O)C(=O)NNC(=S)NC	-1%	/	/	/	/	/
O=C(O)c1ccccc1C(=O)Nc1ccc(S(=O)(=O)Nc2nccs2)cc1	-10%	0	/	-13%	2%	-4%
COc1cc(/C=N/NC(=O)NC23CC4CC(CC(C4)C2)C3)ccc1OCC(N)=O	98%	1	-24%	-9%	-11%	-1%
CC(=O)Nc1cccc(NC(=O)Nc2cccc(Cl)c2C)c1	-16%	-2	45µM*	10%	-9%	-23%
Cc1ccc(C(=O)N2CCN(c3oc(-c4cccs4)nc3C#N)CC2)cc1	-9%	/	/	/	/	/
O=C(O)CSc1ncccc1C(=O)O	-7%	3	11%	22%	3%	-5%
Cc1nn(Cc2n[nH]c(=S)n2Cc2ccccc2)c(C)c1Cl	45µM*	8	10%	3%	-10%	-9%
O=C(O)c1ccccc1-c1ccccc1C(=O)Nc1ccc(-c2nc3cc(Cl)ccc3o2)cc1	45µM*	0	?	?	?	-20%
O=C(Nc1ccccc1)c1ccccc1NC(=O)c1ccccc1[N+](=O)[O-]	423%	2	/	5%[58.9 µM]	-9%	-13%
COCCNc1ccnc(-c2c(C)noc2C)n1	?	/	/	/	/	-2%[60.1 µM]
COc1ccc(-n2nc(C3CCCN(C(=O)C4CC4)C3)[nH]c2=O)cc1 (centres undefined)	18µM*	/	/	/	/	/
CCOc1ccc2cc(C3CC(c4ccco4)=NN3S(C)(=O)=O)c(=O)[nH]c2c1 (centres undefined)	-22%	?	16%	35µM*	?	-27%
C[n+]1c(-c2ccccc2)cc2c(=Cc3ccc([N+](=O)[O-])cc3)c3ccccc3n21	16µM*	?	/	50µM*	7%	-3%
Oc1c(C=Nc2ccccc2)sc(=S)n1Cc1ccccc1	8.9µM*	5	-8%	13%	-23%	-9%
Cc1ccc(N2C(=O)/C(=C/c3cccnc3)SC2=S)cc1	3%	2	47%	189%	-14%	-6%
Cc1cc2c(C)nc(N/N=C/c3ccc([N+](=O)[O-])cc3)nc2o1	-16%	-6	-19%	35µM*	?	-13%
CCOCCCNC(=O)c1nnn2cc(-c3ccccc3)[nH]c(=O)c12	18µM*	/	/	/	/	/
COc1ccc(CNC(=O)C2CCN(S(=O)(=O)Cc3ccccc3)CC2)cc1	-4%	/	14µM*	7%	-11%	-1%
